Most compounds without a hit are left out; they make up all but 3.4% or so of the library.
GPR151 activ: human GPR151 activation | PathHunter beta-arrestin GPR151 cells, luminescence | activation, % at 11.2 µM | AID 1508602 | 650,000 compounds, 1% hits; in the data active means activation above about 4.9%
MITF inh: blocks human microphthalmia-associated transcription factor. O75030. AlphaScreen MITF homodimerization, bead proximity signal. inhibition, % at 2.6 µM. 650,000 compounds, 0.91% hits. AID 1259374; in the data active means inhibition above about 50%
FBW7 act: human FBW7 E3 ligase activation, primary screen. Q969H0. normalized activity (activation), % at 26.1 µM. AlphaScreen FBW7–phospho-cyclin E peptide binding, activator screen. 650,000 compounds, 0.13% hits. AID 1259310; in the data active means normalized activity above about 1.9%;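 further: purified mutant Fbw7 with reduced substrate affinity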
Target sequence (Q969H0 whole entry, looked up): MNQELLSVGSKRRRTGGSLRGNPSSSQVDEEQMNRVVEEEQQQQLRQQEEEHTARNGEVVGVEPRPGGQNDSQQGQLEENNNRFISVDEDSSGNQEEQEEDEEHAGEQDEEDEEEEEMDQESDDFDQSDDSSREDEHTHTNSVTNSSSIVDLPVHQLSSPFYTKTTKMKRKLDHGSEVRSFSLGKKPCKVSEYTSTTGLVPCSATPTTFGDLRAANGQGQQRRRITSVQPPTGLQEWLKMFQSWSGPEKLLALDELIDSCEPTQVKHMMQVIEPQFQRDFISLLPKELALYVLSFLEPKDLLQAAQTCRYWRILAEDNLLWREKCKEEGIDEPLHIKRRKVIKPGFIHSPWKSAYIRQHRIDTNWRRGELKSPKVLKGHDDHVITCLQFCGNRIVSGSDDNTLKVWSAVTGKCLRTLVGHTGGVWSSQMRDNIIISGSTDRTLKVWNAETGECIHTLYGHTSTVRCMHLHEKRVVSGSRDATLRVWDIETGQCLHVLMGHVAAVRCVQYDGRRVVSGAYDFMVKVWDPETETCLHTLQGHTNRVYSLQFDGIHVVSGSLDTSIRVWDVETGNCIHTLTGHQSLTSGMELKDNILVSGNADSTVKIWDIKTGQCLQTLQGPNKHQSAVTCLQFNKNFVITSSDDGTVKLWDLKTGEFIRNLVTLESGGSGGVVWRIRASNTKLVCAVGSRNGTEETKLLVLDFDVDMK
TEAD-YAP block: TEAD-YAP interaction inhibition; AID 1259422; inhibition, % at 9.12 µM; 640,000 compounds, 1.4% hits; HEK-TIYL cells, TEAD-Gal4/YAP UAS-luciferase luminescence; in the data active means inhibition above about 32%
MITF confirm: human MITF inhibition, confirmation | inhibition, % at 2.6 µM | AlphaScreen MITF homodimerization, biotin/His-MITF beads | 4,700 compounds, 16% hits | shares compounds with MITF inh | AID 1259372;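 active means inhibition above a cutoff derived from the DMSO control wells, cut at about 28% in these data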;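 further: inhibitors lower the bead chemiluminescence by keeping MITF from dimerizing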
AS interf DR: counter-screen: compounds optically interfering with AlphaScreen. shares compounds with MITF inh. AID 1259373. AlphaScreen optical interference counterscreen, cell-free. IC50, µM. 480 compounds, 6% hits; call rule not given here
AlphaScreen intf2: counter-screen: compounds optically interfering with AlphaScreen; shares compounds with MITF inh; LysRS AlphaScreen counterscreen, signal interference, triplicate; inhibition, % at 2.6 µM; 4,700 compounds, 7.6% hits;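 active means inhibition above a cutoff derived from the DMSO control wells, cut at about 30% in these data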
Large screens that a line does not name were inactive (follow-up assays come after a bar, where shown).

COC(=O)C1=C(N)OC(c2ccccc2)=C(C(C)=O)C12C(=O)Nc1ccc(Br)cc12 (stereo unspecified)	none
CCc1ccc(NC(=O)CCc2nc(C3=CCN(C)CC3)no2)cc1	MITF inh 65 | MITF confirm 48 | AS interf DR inactive | AlphaScreen intf2 inactive
CN1CCN(Cc2ccc3c(c2)OCO3)CC1	none
CNC(=O)O/N=C(\N)c1ccc(N(C)C)cc1	none
CCN1CCN(Cc2ccc(NC(=O)CCc3nc(C4=CCN(C)CC4)no3)cc2)CC1	MITF inh 59, FBW7 act 3.9 | MITF confirm 63 | AlphaScreen intf2 42
CC(C)N1CCN(Cc2cccnc2)CC1	MITF inh 74 | MITF confirm inactive | AlphaScreen intf2 inactive
C/C(N)=C(/C#N)C(=O)COC(=O)C(O)(c1ccccc1)c1ccccc1	none
OCCN1CCN(Cc2ccc(Br)cc2)CC1	MITF inh 67 | MITF confirm inactive | AlphaScreen intf2 inactive
CCOC(=O)N1CCC(NC(=O)CCc2nc(C3=CCN(C)CC3)no2)CC1	MITF inh 53 | MITF confirm 35 | AS interf DR inactive | AlphaScreen intf2 inactive
COc1cccc(CN2CCN(C)C(CCO)C2)c1OC (stereo unspecified)	none
Nc1ncnc2c1ncn2[C@@H]1O[C@H](COP(=O)(O)CP(=O)(O)OP(=O)(O)O)[C@H](O)C1O (stereo partly specified)	none
CN(C)C(=O)Oc1ccc2cc(Br)ccc2c1Br	none
Cc1cccc(CN2CCN(Cc3ccccc3Cl)CC2)c1	MITF inh 51 | MITF confirm inactive | AlphaScreen intf2 inactive
CCOc1ccc(CN2CCN(Cc3ccc(F)cc3)CC2)cc1	MITF inh 61 | MITF confirm inactive | AlphaScreen intf2 inactive
CC(=O)Oc1cc(C)cc2oc(=O)c3c(c12)CCCC3	none
CC(C)N1CCN(Cc2ccco2)CC1	MITF inh 62 | MITF confirm inactive | AlphaScreen intf2 inactive
CCCCOC(=O)C1N2CCC(CC2)C1(O)C#N (stereo unspecified)	none
Cc1ccc(NC(=O)c2c(O)c3c(n(Cc4ccco4)c2=O)CCCC3)nc1	none
COc1ccc(N2C(=O)/C(=C\c3ccoc3)C(=O)NC2=S)cc1	none
Cc1ccc2c(c1)C1CN(C)CCC1N2C(=O)CSc1nc2ncccc2[nH]1 (stereo unspecified)	none
COc1ccc2oc3c(c2c1)NC(=O)CN=C3c1ccc(F)cc1	none
COCC1CCCN(CC(=O)Nc2cccnc2)C1 (stereo unspecified)	MITF inh 75 | MITF confirm inactive | AlphaScreen intf2 inactive
Cc1nn(CC(=O)N2CCC3(CC2)OCCO3)c(=O)c2cc3sccc3n12	MITF inh 65 | MITF confirm inactive | AlphaScreen intf2 inactive
Fc1cccc(CN2CCN(Cc3ccc(Cl)cc3)CC2)c1	MITF inh 70.0 | MITF confirm inactive | AlphaScreen intf2 inactive
COc1ccc2[nH]c(C)c(CCNCc3cccc(OC)c3OC)c2c1	MITF inh 52 | MITF confirm inactive | AlphaScreen intf2 inactive
CCOc1cc(/C=C/[N+](=O)[O-])cc(I)c1O	none
Cc1ccccc1CN1CCN(Cc2ccc3c(c2)OCO3)CC1	MITF inh 58 | MITF confirm inactive | AlphaScreen intf2 inactive
CN(N=O)c1cc(O)ccc1O	MITF inh 78 | MITF confirm 62 | AS interf DR inactive | AlphaScreen intf2 inactive
COc1ccc(-c2cc3c(=O)n(CC(=O)N4CCC5(CC4)OCCO5)ncn3n2)cc1	none
CN1CCN(Cc2ccc([N+](=O)[O-])o2)CC1	none
Fc1cccc(CN2CCN(c3ccc(Cl)cc3)CC2)c1	none
CCN(CC(=O)Nc1ccc(Br)cc1)CC(=O)Nc1ccc(C#N)c(Cl)c1	MITF inh 85 | MITF confirm inactive | AlphaScreen intf2 inactive
CC(=O)c1ccc(N2CCN(Cc3ccc(F)cc3F)CC2)cc1	MITF inh 54.6 | MITF confirm inactive | AlphaScreen intf2 inactive
COc1cccc(CCNCc2cccc(F)c2)c1	none
CCOC(=O)C1C2NC(=S)N(c3ccccc3C)C1(C)Oc1c(OCC)cccc12 (stereo unspecified)	MITF inh 60 | MITF confirm 34 | AlphaScreen intf2 36
CCC(C)N=Cc1c(O)[nH]c(=S)[nH]c1=O (stereo unspecified)	none

Compound activity: PubChem BioAssay, The Scripps Research Institute Molecular Screening Center
